In PubChem BioAssay AID686934 (National Center for Advancing Translational Sciences (NCATS), 2013) one finds outcome data, which are given here for six molecules.

Inconclusive results are not listed. Activity calls are given as the source filed them. The call rests on the fitted dose curve; in most records, active means well fitted curve in the direction sought with a large enough effect; inconclusive means small, poorly fitted or top-dose-only effect, or another doubt; inactive means no such curve, though single readings can be large or run the other way.

The assay can be described thus: qHTS screen for small molecules that inhibit ELG1-dependent DNA repair: SAR in Cell-Based Luciferin Counter Assay. As to conditions: cell-based luciferase counter-screen, luminescence; series mostly up to 45.7 µM. From the text: Cancer cells divide rapidly compared to normal cells in the body. During cell division, cancer cells need to duplicate their genome by DNA replication. The failure of genome duplication leads to cancer cells' death. Therefore, inhibitors of DNA replication could specifically kill cancer cells. Based on this concept, many chemotherapeutic agents were developed and have been used to treat cancer patients. However, there are a limited number of agents available in the clinical setting, and some of those that do exist have low efficacy and severe side effects. Therefore, if we can find the compounds that effectively block DNA replication either by directly damaging DNA or by inhibiting other cellular mechanisms, the options for cancer treatment will be broadened. With this in mind, we developed a quantitative high-throughput ELG1-luciferase reporter gene assay. Small molecules that specifically block ELG1 function in response to DNA damage can be identified by monitoring the suppression of luciferase activity. Since ELG1 defines a pathway for repairing DNA damage, agents blocking ELG1 function can be used to sensitize cancer cells to chemotherapeutic agents whose mechanism of action involves the induction of DNA damage. This assays is a counterscreen, that is more specifically, a cell-based luciferase assay following treatment with putative ELG1 antagonists to eliminate luciferase enhancers/inhibitors NIH Molecular Libraries Probe Production Network [MLPCN] NIH Chemical Genomics Center [NCGC] MLPCN Grant: R03 MH092164 Assay Provider: Kyungjae Myung, NHGRI, NIH
3 uL of substrate reagent will be pipetted into each well in 1536-well white, solid-bottom plates using a FRD dispenser, followed by addition of 23 nL of DMSO or compounds by pintool. After compound addition, 1 µL of luciferase will be added into the wells. The plates will be read in a ViewLux CCD-based plate reader.
Turning to `CCCSc1ccc2nc(NC(=O)OC)[nH]c2c1`, the molecule was classed as inactive.

In the case of `CN[C@@H]1C[C@@]2(C)O[C@@H]([C@@H]1OC)n1c3ccccc3c3c4c(c5c6ccccc6n2c5c31)C(=O)NC4`, the molecule was called inactive.

As for `CCCCCC1C(=O)O[C@H](C)[C@@H](NC(=O)c2cccc(NC=O)c2O)C(=O)OC(C)C1OC(=O)CC(C)C` (stereo partly specified), the result was inactive.

In the case of `CC(=O)OCC1=C[C@H]2[C@@H]3C(C)(C)[C@]3(OC(=O)Cc3ccccc3)C[C@@H](C)[C@]2(O)[C@@H]2C=C(C)C(=O)[C@@]2(O)C1`, the call was inactive.

Take `O=C(CCl)c1ccc(O)c(O)c1`: the result was inactive.

As for `CCCC(=O)O[C@@H]1[C@@H](C)[C@@]2(O)[C@@H](C=C(CO)C[C@]3(O)C(=O)C(C)=C[C@@H]23)[C@@H]2C(C)(C)[C@]12OC(=O)CCC`, the molecule was classed as inactive.
